According to PubChem BioAssay:
Activity calls are given as the source filed them.

Columns and labels:
[1] = optical density shifts of acrAB sulA E. coli – strain DRC41, OD650, 48 h, E. coli filamentation inducer project, primary screen (AID 1152); details: higher = more signal, called active from +8 up or from −8 down;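 note: E. coli MC1000 strain DRC41 lacking acrAB efflux pump and sulA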
[2] = probe aLefty1 binding on compound microarray – biochemical, small-molecule microarray, 635/667 nm fluorescence, primary screen (AID 1153); details: higher = more signal;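 note: score merges spot fluorescence with signal-to-noise ratio from the scanned slide images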
[3] = plasmodial surface anion channel blockers, osmotic lysis – cell-based, P. falciparum Indochina, OD700, 1 h, primary screen (AID 1154); details: P. falciparum Indochina infected RBC osmotic lysis, higher = more signal, called active from +8 up or from −8 down
[4] = plasmodial surface anion channel blockers, osmotic lysis – cell-based, P. falciparum Indochina, OD700, 2 h, primary screen (AID 1155);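 note: lysis reports solute entry through the parasite surface anion channel PSAC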; details: P. falciparum Indochina infected erythrocytes, higher = more signal, called active from +8 up or from −8 down
[5] = changes in parasitized red cell lysis, either direction – P. falciparum Indochina, OD700, 3 h, PSAC antagonist project, primary screen (AID 1156); details: P. falciparum-infected erythrocytes, osmotic lysis, higher = more signal, called active from +8 up or from −8 down
[6] = plasmodial surface anion channel blockers, osmotic lysis – cell-based, P. falciparum Indochina, OD700, 18 h, primary screen (AID 1157); details: P. falciparum Indochina infected erythrocytes, osmotic lysis OD700, 18 h; higher = more signal, called active from +8 up or from −8 down
[7] = S6 kinase pathway phospho-S6 level changes – cell-based, A549, cytoblot, luminescence, serum-stimulated, primary screen (AID 1158); details: 5 h, higher = more signal;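 note: serum-stimulated A549 lung adenocarcinoma cells; signal is phosphorylated S6 detected by cytoblot immunostaining with HRP secondary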
[8] = biological target: NADPH oxidase 2 (Homo sapiens) (UniProt P04839); assay: compounds shifting NOX2 Amplex Red fluorescence – cell-based, HEK293-NOX2, PMA-stimulated, NOX inhibitor project, primary screen (AID 1159); details: 45 min, higher = more signal, called active from +8 up or from −8 down; note: test concentration not given here
[9] = biological target: NADPH oxidase 4 (Homo sapiens) (UniProt Q9NPH5); assay: compounds shifting NOX4 Amplex Red fluorescence – cell-based, HEK293-NOX4, tetracycline-induced, NOX inhibitor project, primary screen (AID 1160); details: HEK293-NOX4, Amplex Red H2O2 fluorescence, 45 min; higher = more signal, called active from +8 up or from −8 down
[10] = biological target: NADPH oxidase 5 (Homo sapiens) (UniProt Q96PH1); assay: compounds shifting NOX5 Amplex Red fluorescence – cell-based, HEK293-NOX5, NOX inhibitor project, primary screen (AID 1161); details: HEK293-NOX5, ionomycin, 45 min, higher = more signal
Sequence of NADPH oxidase 5 (Homo sapiens) (Q96PH1 whole entry, looked up): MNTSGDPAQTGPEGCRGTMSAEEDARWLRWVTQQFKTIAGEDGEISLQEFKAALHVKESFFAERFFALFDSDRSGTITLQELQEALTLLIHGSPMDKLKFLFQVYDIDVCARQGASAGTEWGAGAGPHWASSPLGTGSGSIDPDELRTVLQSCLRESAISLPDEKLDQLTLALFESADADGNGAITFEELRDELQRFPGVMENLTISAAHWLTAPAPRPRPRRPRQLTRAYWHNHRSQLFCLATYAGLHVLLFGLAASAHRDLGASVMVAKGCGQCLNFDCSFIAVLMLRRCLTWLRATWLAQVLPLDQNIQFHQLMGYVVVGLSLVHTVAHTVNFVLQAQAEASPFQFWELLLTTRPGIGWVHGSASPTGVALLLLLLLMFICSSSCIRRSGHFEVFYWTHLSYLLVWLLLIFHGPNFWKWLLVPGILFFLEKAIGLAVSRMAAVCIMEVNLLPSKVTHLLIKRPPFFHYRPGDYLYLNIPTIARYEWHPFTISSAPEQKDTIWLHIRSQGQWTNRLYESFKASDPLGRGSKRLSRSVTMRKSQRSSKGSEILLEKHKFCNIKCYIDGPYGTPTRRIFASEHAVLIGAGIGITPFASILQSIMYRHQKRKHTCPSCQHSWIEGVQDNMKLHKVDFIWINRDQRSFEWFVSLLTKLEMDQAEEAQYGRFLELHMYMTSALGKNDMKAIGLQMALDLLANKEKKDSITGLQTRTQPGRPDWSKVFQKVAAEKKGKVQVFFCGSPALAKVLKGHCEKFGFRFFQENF

Sequence of NADPH oxidase 2 (Homo sapiens) (P04839 whole entry, looked up): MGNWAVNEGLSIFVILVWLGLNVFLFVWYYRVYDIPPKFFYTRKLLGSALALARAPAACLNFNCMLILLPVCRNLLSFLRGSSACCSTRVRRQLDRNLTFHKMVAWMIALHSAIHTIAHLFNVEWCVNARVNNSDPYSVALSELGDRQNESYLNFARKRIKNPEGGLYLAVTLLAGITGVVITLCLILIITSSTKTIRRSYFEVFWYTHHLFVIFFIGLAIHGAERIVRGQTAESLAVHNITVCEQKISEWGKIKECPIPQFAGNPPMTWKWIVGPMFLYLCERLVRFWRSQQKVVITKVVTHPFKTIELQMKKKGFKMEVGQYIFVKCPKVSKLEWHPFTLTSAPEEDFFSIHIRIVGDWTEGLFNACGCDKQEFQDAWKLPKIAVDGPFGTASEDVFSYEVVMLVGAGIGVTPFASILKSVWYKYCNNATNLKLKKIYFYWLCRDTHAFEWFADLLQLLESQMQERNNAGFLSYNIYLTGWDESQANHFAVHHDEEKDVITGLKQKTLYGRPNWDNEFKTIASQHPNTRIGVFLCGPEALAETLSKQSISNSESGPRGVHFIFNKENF
Sequence of NADPH oxidase 4 (Homo sapiens) (Q9NPH5 whole entry, looked up): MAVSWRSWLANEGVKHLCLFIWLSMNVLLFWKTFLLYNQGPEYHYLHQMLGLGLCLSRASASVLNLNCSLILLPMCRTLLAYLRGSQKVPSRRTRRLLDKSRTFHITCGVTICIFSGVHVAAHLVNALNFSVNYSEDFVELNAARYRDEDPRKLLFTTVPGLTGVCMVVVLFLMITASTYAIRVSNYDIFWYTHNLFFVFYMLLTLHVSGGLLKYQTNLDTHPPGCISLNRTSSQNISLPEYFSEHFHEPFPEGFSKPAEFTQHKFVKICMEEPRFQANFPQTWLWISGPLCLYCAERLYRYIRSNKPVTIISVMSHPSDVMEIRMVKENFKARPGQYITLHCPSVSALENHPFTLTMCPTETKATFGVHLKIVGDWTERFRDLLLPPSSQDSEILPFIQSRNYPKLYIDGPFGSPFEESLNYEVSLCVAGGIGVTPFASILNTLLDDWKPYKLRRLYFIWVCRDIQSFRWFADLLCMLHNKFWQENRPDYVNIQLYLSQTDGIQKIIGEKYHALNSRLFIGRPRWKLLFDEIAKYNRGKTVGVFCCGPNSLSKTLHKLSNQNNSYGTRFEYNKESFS

| SMILES | z-score [1] | composite z-score [2] | z-score [3] | z-score [4] | z-score [5] | z-score [6] | z-score [7] | z-score [8] | z-score [9] | z-score [10] |
| --- | --- | --- | --- | --- | --- | --- | --- | --- | --- | --- |
| CCS[C@H]1[C@@H](C(=O)O)[C@H](c2ccc(C)cc2)N(S(=O)(=O)c2ccc(C)cc2)[C@@H]1CC | 0.409 (inactive) | 0.157 | 1.56 (inactive) | 1.02 (inactive) | -0.129 (inactive) | 0.831 (inactive) | -0.0726 | 0.983 (inactive) | -0.149 (inactive) | 0.271 |
| C=C(C)[C@@H]1CC=C(C(O)C2C=CC3C(=O)N(c4ccccc4)C(=O)C3N2Nc2ccccc2)CC1 (stereo not given in full) | -0.59 (inactive) | 1.33 | 8.1 (active) | 2.94 (inactive) | 1.09 (inactive) | 1.73 (inactive) | -0.798 | -0.653 (inactive) | -3.06 (inactive) | -2.48 |
| O=C1C2C=CC(C(O)c3cc(C(F)(F)F)cc(C(F)(F)F)c3)N(n3cnnc3)C2C(=O)N1Cc1ccccc1 (stereo not given) | -0.546 (inactive) | 0.197 | 1.56 (inactive) | 1.11 (inactive) | 1.69 (inactive) | 0.833 (inactive) | -0.241 | -0.497 (inactive) | -0.889 (inactive) | -0.379 |
| C[C@H]1C2[C@H](Cc3ccccc3)NC(=O)[C@]23C(=O)N[C@H](Cc2ccccc2)C(=O)N2CCC[C@H]2C(=O)NC/C=C\C/C=C/C3[C@@H]2O[C@]12C (stereo not given in full) | 0.637 (inactive) | -0.026 | 1.4 (inactive) | -1.49 (inactive) | -1.3 (inactive) | -2.52 (inactive) | 0.477 | 0.977 (inactive) | 1.14 (inactive) | 1.73 |
| C#C[C@H](O[Si](C#Cc1ccc(Oc2ccccc2)cc1)(C(C)C)C(C)C)c1ccccc1 | -0.425 (inactive) | -0.104 | 0.353 (inactive) | 0.787 (inactive) | -2.03 (inactive) | -0.206 (inactive) | -0.305 | -1.03 (inactive) | -2.59 (inactive) | -3.04 |
| CC(C)=CCCC(C)=CC(O)C1C=CC2C(=O)N(C)C(=O)C2N1Nc1ccccc1 (stereo not given) | -1.5 (inactive) | 0.525 | 7.27 (inactive) | 2.86 (inactive) | 0.977 (inactive) | 1.93 (inactive) | -0.595 | -1.51 (inactive) | -3.97 (inactive) | -1.98 |
| COCCCNC(=O)[C@]1(CCC(=O)OC(C)(C)C)N=C(c2ccc(OCCCO)cc2)O[C@@H]1c1ccccc1CN=[N+]=[N-] | -0.458 (inactive) | 1.06 | 26.3 (active) | 7.34 (inactive) | 0.785 (inactive) | 1.13 (inactive) | -0.0406 | -0.974 (inactive) | 0.289 (inactive) | -0.307 |
| C=CCNC(=O)[C@@H]1[C@H]2C(=O)O[C@H](c3ccccc3)[C@H](c3ccccc3)N2[C@H](c2ccccc2OCCO)[C@@]12C(=O)N(C(=O)OCCOC)c1ccccc12 | -0.91 (inactive) | 0.238 | 2.92 (inactive) | 1.24 (inactive) | -0.693 (inactive) | 1.05 (inactive) | -0.458 | 1.88 (inactive) | -0.691 (inactive) | -0.1 |
| C=CCC(OC(C)=O)[C@@H]1[C@@H](N(Cc2ccc(-c3cccc(C(F)(F)F)c3)o2)C(=O)c2ccc(C)cc2)c2cc(OCCCO)ccc2N1C(=O)Cc1ccc2ccccc2c1 (stereo not given in full) | 1.93 (inactive) | -0.0035 | 1.05 (inactive) | 0.172 (inactive) | -0.305 (inactive) | 0.825 (inactive) | 0.533 | -0.439 (inactive) | 1.04 (inactive) | 1.51 |
| COCCOC(=O)N1C(=O)[C@@]2(c3ccccc31)[C@H](c1ccccc1OCCO)N1[C@H](c3ccccc3)[C@H](c3ccccc3)OC(=O)[C@H]1[C@@H]2C(=O)N1CCN(c2ncccn2)CC1 | -0.102 (inactive) | 0.0402 | 4.19 (inactive) | 2.16 (inactive) | 0.98 (inactive) | 1.49 (inactive) | -0.248 | -0.652 (inactive) | -0.44 (inactive) | 0.183 |
| CCC(CC)C(O)C1C=CC2C(=O)NC(=O)C2N1Nc1ccccn1 (stereo not given) | -0.613 (inactive) | 0.158 | 0.146 (inactive) | 0.519 (inactive) | -0.02 (inactive) | 0.973 (inactive) | -0.534 | -1.58 (inactive) | -2.05 (inactive) | -1.52 |
| C=CCNC(=O)[C@@H]1[C@H]2C(=O)O[C@H](c3ccccc3)[C@H](c3ccccc3)N2[C@H](c2ccc(OCCO)cc2)[C@@]12C(=O)Nc1ccc(C#CCC(C(=O)OC)C(=O)OC)cc12 | 1.13 (inactive) | 0.0973 | 5.24 (inactive) | 1.59 (inactive) | 1.28 (inactive) | 0.653 (inactive) | -0.186 | 2.32 (inactive) | 0.186 (inactive) | 0.236 |
| [N-]=[N+]=NCc1ccccc1C[C@]1(C(N)=O)COC(c2ccc(OCCCO)cc2)=N1 | 2.84 (inactive) | 0.52 | 15.3 (active) | 1 (inactive) | 1.68 (inactive) | -0.185 (inactive) | 2.31 | -1.48 (inactive) | -0.0652 (inactive) | -1.07 |
| CCCC[C@@H]1C[C@H]1[C@@H](NC(=O)c1ccco1)c1ccccc1C(F)(F)F | -1.91 (inactive) | 2.47 | 0.233 (inactive) | 0.105 (inactive) | -0.104 (inactive) | 0.471 (inactive) | -0.278 | -0.295 (inactive) | -1.28 (inactive) | -1.26 |
| NC(=O)NCC#Cc1ccc2c(c1)[C@]1(C(=O)N2)[C@H](c2ccc(O)cc2)N2[C@H](c3ccccc3)[C@H](c3ccccc3)OC(=O)[C@H]2[C@@H]1C(=O)O | -0.876 (inactive) | -0.573 | 3.1 (inactive) | 0.179 (inactive) | 0.259 (inactive) | 0.485 (inactive) | -0.0856 | 0.879 (inactive) | -0.0146 (inactive) | -0.305 |
| [N-]=[N+]=Nc1ccccc1[C@H]1OC(c2ccc(OCCCO)cc2)=N[C@@]1(CCS(=O)(=O)c1ccccc1)C(=O)NCC(O)CO (stereo not given in full) | -0.562 (inactive) | 0.0919 | 29.7 (active) | 28.2 (active) | 1.72 (inactive) | 2.09 (inactive) | -0.235 | 1.09 (inactive) | -0.0647 (inactive) | -1.07 |
| COC(=O)[C@@]1(Cc2ccc(OC)cc2)[C@H]2c3cc(C(=O)N4CCCC4)n(CCN4CNCC4=O)c3C[C@H]2CN1C(=O)c1ccccc1 | -0.82 (inactive) | 1.86 | 2.95 (inactive) | 0.0621 (inactive) | 0.775 (inactive) | 0.838 (inactive) | 0.287 | 0.468 (inactive) | -2.36 (inactive) | -4.44 |
| CO[C@H]1O[C@H](CO)[C@@H](OC(=O)Nc2ccc(C(F)(F)F)cc2)[C@H](OC(=O)Nc2ccc3c(c2)OCO3)[C@@H]1OC(=O)Nc1ccc2c(c1)OCO2 | -0.112 (inactive) | 0.199 | 25.8 (active) | 15.3 (active) | 3.6 (inactive) | 1.77 (inactive) | -0.176 | -0.794 (inactive) | -0.393 (inactive) | -0.486 |
| COC(=O)[C@@]1(Cc2ccc(OC)cc2)[C@H]2c3cc(C(=O)N4CCCC4)n(Cc4ccc(O)c(OC)c4)c3C[C@H]2CN1C(=O)c1ccccc1 | -0.703 (inactive) | 0.622 | 5.08 (inactive) | 0.722 (inactive) | 1.04 (inactive) | 0.739 (inactive) | 0.299 | -2.31 (inactive) | -4.7 (inactive) | -4.33 |
| CCCCCCc1nc(-c2ccc(OC)nc2)cc2c1[Si](C(C)C)(C(C)C)O[C@H]2c1ccccc1 | -1.03 (inactive) | -0.0559 | 0.614 (inactive) | 0.139 (inactive) | 0.245 (inactive) | -0.353 (inactive) | -0.168 | 0.0155 (inactive) | -0.95 (inactive) | -1.64 |
| COC(=O)[C@@]1(Cc2ccccc2)[C@H]2c3cc(C(=O)N(C)C)n(Cc4ccsc4Br)c3C[C@H]2CN1C(=O)c1ccccc1 | -0.775 (inactive) | 1.04 | 6.57 (inactive) | 1.07 (inactive) | 0.923 (inactive) | 1.25 (inactive) | -0.259 | -0.111 (inactive) | 0.106 (inactive) | 0.723 |
| O=C(N1CCCCC1)[C@]1(Cc2ccccc2)N=C(c2ccc(OCCCO)cc2)O[C@@H]1c1ccccc1 | -0.834 (inactive) | 0.446 | 28 (active) | 20.6 (active) | 0.696 (inactive) | 1.28 (inactive) | 2.33 | -2.82 (inactive) | -1.37 (inactive) | -1.7 |
| COC(=O)C(CC#Cc1ccc2c(c1)[C@]1(C(=O)N2)[C@H](C(=O)Nc2nc3ccccc3s2)[C@H]2C(=O)O[C@H](c3ccccc3)[C@H](c3ccccc3)N2[C@@H]1c1ccc(O)cc1)C(=O)OC | -1.2 (inactive) | 0.0809 | 1.14 (inactive) | 0.922 (inactive) | -4.32 (inactive) | 1.3 (inactive) | 0.0065 | 1.28 (inactive) | 0.602 (inactive) | -0.0824 |
| CO[C@H]1O[C@H](CO)[C@@H](OC(=O)Nc2ccccc2)[C@H](OC(=O)Nc2ccccc2)[C@@H]1OC(=O)Nc1ccccc1 | -0.24 (inactive) | -0.369 | 6.99 (inactive) | 1.35 (inactive) | 0.111 (inactive) | 1.18 (inactive) | 0.725 | -3.38 (inactive) | -0.394 (inactive) | -1.13 |
| Cc1ccc(S[C@]2(C(=O)NC3CC3)CC(=O)N(Cc3ccccc3)[C@@H]2c2ccc(CO)cc2I)cc1 | 1.24 (inactive) | 0.238 | 7.63 (inactive) | 1.12 (inactive) | -0.282 (inactive) | 0.401 (inactive) | 0.402 | 1.7 (inactive) | -1.16 (inactive) | 1.1 |
| C[N+](C)(C)CCCCNC(=O)[C@@H]1C[C@@H]2C(=O)N[C@@H](Cc3ccccc3)C(=O)N2[C@@H]1c1cccc(OCCO)c1 | 1.04 (inactive) | -0.0094 | 3.16 (inactive) | 0.469 (inactive) | -1.44 (inactive) | 0.13 (inactive) | 1.91 | -0.682 (inactive) | -0.331 (inactive) | 0.856 |
